# Shown are actives, neighbours in structure and some others; about 3.2% of the full set was active somewhere.
# Nrf2 block – Nrf2 pathway inhibition. A549 ARE-Fluc reporter, luciferase luminescence, 18-24 h. 2.1% of 360,000 active. Potency, µM (series often up to 46 µM), for the others: at the top dose activity change, negative = inhibition, actives largely listed as inhibitors; also: potency is read from the fitted curve at half-maximal effect; % is scaled to controls: 0 for no effect and ±100 for the full control effect; nearly all actives have a fitted effect of over 60% in size
#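 Cells were seeded and rested 2 h, then exposed to compounds for 18-24 h. CellTiter-Fluor was read first as a viability measure. BugLite was added 15 min before the final luminescent read of ARE-luciferase activity in A549 cells.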
# p53 reactivation – restores transcriptional activity of mutant p53; 0.063% of 320,000 active; AID 504706; H1299 p53-A138V BP100-luciferase reporter, luminescence, 24 h; Potency, µM (titrated, usually from 92.2 µM), for inactives: at the highest dose activity change, positive = activation, usual class: activators; also: potency is read from the fitted curve at half-maximal effect; % of control where 0% means no effect; nearly all actives have a fitted effect of over 45% in size
#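 H1299 (p53-null), stable ts p53-A138V + BP100-Luc; 1000 cells/well, Opti-MEM/10% FBS; cpd 4 pt, 1:5; 24 h, 37 deg C, 5% CO2; detection reagent 10 min RT; luminescence.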
# A549 viability – A549 cytotoxicity, counter-screen for Nrf2 inhibitors; A549 ARE-Fluc cells, CellTiter-Fluor viability, 18-24 h; Potency, µM (doses to about 46 µM), for inactives: at the top dose activity change, negative = cytotoxicity, usual class: inhibitors; 0.16% of 390,000 active; also: potency is read from the fitted curve at half-maximal effect; % is scaled to controls: 0 for no effect and ±100 for the full control effect
#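 A549 ARE-Fluc cells in 5% FBS OPTI-MEM, 5000 cells/well, rested 2 h then exposed to compounds in concentration-response for 18-24 h at 37 °C. Viability by CellTiter-Fluor fluorescence (Ex 405/Em 525) after 30 min; luciferase luminescence (BugLite, 15 min, RT) read afterwards.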
# Nrf2 activator – Nrf2 pathway activation | 0.31% of 410,000 active | AREc32 ARE-luciferase reporter (MCF7-derived line), luminescence, 24 h | Potency, µM (titrated, usually from 46.1 µM), inactives show top-dose activation, actives largely listed as activators; also: potency is read from the fitted curve at half-maximal effect; % of control where 0% means no effect; nearly all actives have a fitted effect of over 65% in size
#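 Reporter line AREc32 (ARE-Fluc), seeded overnight in OPTI-MEM with 5% FBS; compound pin-transferred, 24 hr at 37 deg C, 5% CO2; luminescent read-out.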
# IL2 activator – activates IL-2 in a cell-based reporter assay; 0.065% of 360,000 active; IL-2 activation reporter assay, cell-based qHTS; stimulated with anti-CD3/CD4/CD28 beads; in transgenic mouse T cells; activation, % (series mostly up to about 46 µM); in the data active = activation above about 50%; inconclusive = mostly about 30% to 49%; also: 0% is about no effect
#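 Quantitative HTS in unstimulated transgenic mouse T cells, with memory T cells as non-tolerant control and PMA/ionomycin as tolerance-bypass control. Compound pretreatment lasted 60 minutes before 18 h bead stimulation; EGFP/DsRed fluorescence read.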
# BRCA1 expr act – increases BRCA1 expression; MCF7-BRCA1-FFLuc reporter, luminescence, 48 h; response scale: scaled: vehicle 0%, 10 µM genistein 100%; Potency, µM (titrated, usually from 46.1 µM), inactives show at the highest dose activation, hits mostly activators; 1.1% of 380,000 active; also: potency is read from the fitted curve at half-maximal effect; nearly all actives have a fitted effect of over 80% in size
#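 Activators of BRCA1 expression were detected as increased firefly luciferase luminescence in engineered MCF7 cells after 48 h compound incubation. Signals were scaled to genistein 10 microM as full activation.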
# * marks the source's active call; other numbers are inactive results; ? = inconclusive; . = no result shown; [ ] = another dose, or the depositor's remark. Unless noted, calls follow the shape of the dose curve; as a rule, active = well fitted curve in the direction sought with a large enough effect; inconclusive = small, poorly fitted or top-dose-only effect, or another doubt; inactive = no such curve, though single readings can be large; an effect the other way counts as inactive or inconclusive.
SMILES,Nrf2 block,p53 reactivation,A549 viability,Nrf2 activator,IL2 activator,BRCA1 expr act
Cc1ccc(C2NNC(=O)C2NC(=O)c2ccccc2)cc1 (configuration not stated),.,0.2%,4.3%,0.3%,0.3,11.2µM*
O=C1c2ccccc2C(=O)N1c1cc(=O)c2ccccc2[nH]1,2.5%,.,3.7%,.,.,.
Cc1noc(Cn2c(=O)c3ccccc3n(CC(=O)Nc3ccc(F)cc3F)c2=O)n1,21.9%,.,-1.5%,1.0%,.,.
Cc1cc(OCC(=O)N2CCc3ccccc3C2)c2c(-c3ccccc3)cc(=O)oc2c1,16.4µM*,-7.1%,-18.8%,2.0%,-2.6,-76.1%
COc1cc(C)ccc1OCc1cc(C(=O)N2CCCCCCC2)no1,?,?,4.0%,3.8%,-2.4,?
COCCCNC(=O)Nc1cc(C(=O)NCc2ccc(OC)cc2)ccc1N1CCCC1,.,.,-0.8%,0.8%,.,.
COc1ccc(-c2noc(COc3cc(C)ccc3C)n2)cc1OC,-4.6%,.,6.7%,-0.7%,.,.
COc1cc(C=O)ccc1OCCCOc1ccccc1[N+](=O)[O-],8.4%,?,-0.2%,3.9%,-1.8,7.08µM*
COc1cc(OC)cc(C(=O)Nc2ccc3nc(N4CCCCC4)cc(C)c3c2)c1,-10.2%[9.27 µM],.,-12.9%,8.9%,.,.
COc1ccc2occ(C(=O)c3cccs3)c2c1,?,?,-0.5%,10µM*,0.7,48.9%
COC(=O)c1sc2ccccc2c1S(=O)(=O)N1CCN(c2ccc(C(C)=O)cc2)CC1,28.8%,.,-1.0%,18.4%,.,.
CC(Oc1ccc(F)cc1)C(=O)Nc1cc(S(=O)(=O)N2CCOCC2)ccc1N1CCCCC1 (configuration not stated),20.6µM*,-1.2%,?,2.4%,0.3,-42.1%
O=C(COc1ccc2c3c(c(=O)oc2c1)CCC3)N1CCN(c2ccc(F)cc2)CC1,23.1µM*,-11.7%,-2.9%,3.4%,-0.2,-2.3%
CCCC(=O)NC(c1ccco1)c1cc([N+](=O)[O-])c2cccnc2c1O (configuration not stated),?,1.0%,?,4.9%,16.9,-78.2%
Cc1cc(N2CCN(c3cccc(C)c3C)CC2)n2nc(C)c(-c3ccc(Cl)cc3)c2n1,2.8%,.,4.9%,-1.0%,.,1.1%
N#Cc1ccccc1NC(=O)CSc1nccn1CCc1ccccc1,?,?,1.2%[1.84 µM],0.6%,-0.1,11.2µM*
Cc1cccc2c1OCC/C2=N\NC(=O)COc1ccccc1,.,6.2%,-6.1%,4.1%,-1.3,11.2µM*
Cc1ccc(Cn2ccc(NC(=O)c3cc(-c4cccc(Cl)c4)on3)n2)cc1,20.6µM*,25.4%,?,-0.2%,1.7,-32.6%
COc1ccc(-c2ccc3ncnc(N(C)Cc4csc(C)n4)c3c2)cc1OC,3.66µM*,.,-15.0%,.,.,.
COc1ccc(C2c3c(N)nc(Cc4ccccc4)nc3Oc3ccc4ccccc4c32)cc1OC (configuration not stated),?,.,-11.0%,.,.,.
COc1ccccc1NC(=O)N(Cc1ccco1)Cc1cc2ccc(C)c(C)c2[nH]c1=O,?,-2.9%,?,2.6%,-0.5,-72.0%
COc1ccc(NC(=O)c2cc3c(=O)n(Cc4ccco4)ccc3nc2C)c(OC)c1,?,.,9.1%,16.1%,.,.
N#CC(C#N)=C(Nc1ccc(F)cc1)SCc1cccc(F)c1,4.61µM*,-9.2%,?,?,-0.6,-75.6%
Cc1ccc(-n2ncc3c(N4CCCCC4)ncnc32)cc1,.,.,3.2%,-2.9%,.,.
O=C1NC(=S)S/C1=C\c1cccc([N+](=O)[O-])c1,18.4µM*,.,?,4.4%,0.5,-32.1%
SMILES,Nrf2 block,p53 reactivation,A549 viability,Nrf2 activator,IL2 activator,BRCA1 expr act
N#CC1=C2SCC(O)(c3ccccc3)N2C(=O)CC1c1cccs1 (configuration not stated),.,0.5%,-11.8%,8.0%,-3.2,-89.9%
Cc1ccc(NCc2ccc(O)c3ncccc23)c(F)c1,20.6µM*,.,-10.3%,.,.,.
CCN(CC)S(=O)(=O)c1ccc2oc(SCc3ccc(F)cc3)nc2c1,18.4µM*,?,-17.1%,2.3%,-0.4,-36.2%
CCOC(=O)c1sc(N(Cc2ccccc2)C(=O)CSc2nnc(C3CC3)n2N)nc1C,4.0%,12.5%,-18.1%,3.2%,-1.4,8.91µM*
Clc1cccc(Cl)c1CO/N=C/c1c(-c2ccccc2)nc2n1CCS2,18.4µM*,-4.4%,-24.1%,0.0%,-1.9,-0.1%[1.84 µM]
Cc1cccc(NC(=O)CN(C)S(=O)(=O)c2ccc3c(c2)c(=O)n(C)c(=O)n3C)c1C,13.2%,.,2.7%,-0.1%,.,0.0%
O=[N+]([O-])c1ccccc1NCCNc1ncc(C(F)(F)F)cc1Cl,?,29.8%,2.5%,4.7%,-0.4,66.0%
O=C(N/N=C/C(Br)=C/c1ccccc1)NC1CCCCC1,1.0%,23.1%,-10.2%,?,-3.1,56.8%
O=C(C1CCC(Cn2c(=O)c3sccc3n(Cc3ccccc3)c2=O)CC1)N1CCOCC1 (configuration not stated),-9.4%,.,14.6%,1.0%,.,.
COc1ccc(-c2csc(NC3OC(=O)c4c3ccc(OC)c4OC)n2)cc1OC (configuration not stated),10.9%,-9.2%,?,?,-1.1,-55.3%
CC(C)C[C@@H](CSc1ccc(Br)cc1)N1CCN(C)CCC1=O,?,14.1%,1.5%,4.2%,-0.6,10µM*
CCC1CCCCN1S(=O)(=O)c1ccc(C(=O)Nc2nnc(-c3cccs3)o2)cc1 (configuration not stated),5.01µM*,27.6%,?,-0.5%,0.5,-73.4%
COc1ccccc1OCCNC(=O)c1ccc2c(c1)OCCO2,?,24.3%,-0.2%,-0.1%,-2.9,?
Cc1cc(C)cc(Nc2ncnc3nc[nH]c23)c1,?,6.7%,1.1%,4.7%,1.2,25.6%
CN(C(=O)C1CCC(=O)N(Cc2cccc(F)c2)C1)C1CCCCC1 (configuration not stated),?,-4.4%,-9.9%,-0.8%,6.9,7.94µM*
COc1ccc(NC(=O)CSc2nnc(NC(=O)NC3CCCCC3)s2)cc1OC,.,.,0.1%,3.9%,.,.
NC(=O)c1ccsc1NC(=O)CSc1ccccc1F,8.5%,?,0.1%,4.2%,-1.9,11.2µM*

# Screens deposited in PubChem BioAssay by National Center for Advancing Translational Sciences (NCATS).
